According to PubChem BioAssay (NCATS):
Results filed as inconclusive are left out. Activity calls are given as the source filed them. The call rests on the fitted dose curve; in most records, active means well fitted curve in the direction sought with a large enough effect; inconclusive means small, poorly fitted or top-dose-only effect, or another doubt; inactive means no such curve, though single readings can be large; an effect the other way counts as inactive or inconclusive.

Columns and labels:
[1] = biological target: Glutathione peroxidase 1 (Homo sapiens) (UniProt P07203); assay: Primary qHTS Assay for Inhibitors of Recombinant Selenoprotein Glutathione Peroxidase 1 (GPX1) (AID 1845191); settings: recombinant GPX1, GR-coupled NADPH fluorescence, 15 min; series mostly up to 48.8 µM; further: nearly all actives have a fitted effect of over 65% in size; on activity, negative = inhibition: on the % scale 0 is the no-effect control and ±100 the full control effect
Outline: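 Recombinant GPX1 (10 nM final) was preincubated with compound for 30 min at room temperature, then reacted with 1 mM GSH, 0.5 mM CHP, 0.5 mM NADPH and 100 nM glutathione reductase; NADPH fluorescence (340/450 nm) was read at 0 and 15 min.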

[2] = biological target: Phospholipid hydroperoxide glutathione peroxidase GPX4 (Homo sapiens) (UniProt P36969); assay: Primary qHTS Assay for Inhibitors of Recombinant Selenoprotein Glutathione Peroxidase 4 (GPX4) (AID 1845192); settings: recombinant GPX4, GR-coupled NADPH fluorescence, 15 min; series mostly up to 50 µM; further: nearly all actives have a fitted effect of over 65% in size; on activity change, negative = inhibition: on the % scale 0 is the no-effect control and ±100 the full control effect
Outline: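 GR-coupled readout: 100 nM GR, 1 mM GSH, 0.5 mM NADPH; NADPH fluorescence (ex 340/em 450 nm) read at t=0 and after 15 min RT. GPX4 200 nM, preincubated 30 min with compound; substrate 0.5 mM CHP.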

[3] = biological target: Luciferin 4-monooxygenase (Photinus pyralis) (UniProt P08659); assay: Primary firefly luciferase (FLuc) qHTS assay for identification of artifact compounds. (AID 1845220); settings: purified firefly luciferase, luminescence, 5 min; series mostly up to 54.1 µM; further: nearly all actives have a fitted effect of over 60% in size;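 on activity change, negative = inhibition: plate controls were DMSO vehicle for no effect and no enzyme for full effect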
Outline: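 In this counter-screen for luciferase artifacts, test compounds met substrate (10 uM each luciferin and ATP) before 10 nM enzyme started the reaction. Light output was measured 5 min later.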

[4] = Primary fluorescence-based thiol-reactive (MSTI) qHTS assay for identification of artifact compounds. (AID 1845221); settings: MSTI thiol-reactivity probe, 1 h; series mostly up to 53.8 µM;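 further: thiol-reactive compounds lower the probe fluorescence signal; nearly all actives have a fitted effect of over 65% in size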
Outline: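 Probe: MSTI 4 uM, PBS pH 7.4, 2% DMSO. Incubation 1 h, RT, light-protected. Readout fluorescence 525/598 nm.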

[5] = system: Nanoluciferase (engineered Oplophorus gracilirostris luciferase); assay: Primary Nanoluciferase (NLuc) qHTS assay for identification of artifact compounds. (AID 1845222); settings: NLuc-conditioned medium, Nano-Glo luminescence, 5 min; series mostly up to 54.1 µM;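 further: NLuc secreted into diluted conditioned medium of S16 cells; 0% = DMSO and -100% = no enzyme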
Outline: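 Using secreted nanoluciferase in S16 culture medium (0.22 um filtered, 1:55 dilution), compounds were preincubated 15 min at RT. Signal was generated with Nano-Glo reagent (1:100) over 5 min.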

[6] = Primary redox qHTS assay for identification of artifact compounds. (AID 1845223); settings: Amplex Red/HRP redox cycling with DTT, fluorescence; series mostly up to 53.8 µM;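 further: 0% = DMSO and 100% = reference compound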
Outline: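 Amplex Red (25 uM) and HRP (250 mU/mL) in HBSS, with compounds for 15 min, then 250 uM DTT for 30 min, room temperature, dark. Fluorescence 525/598 nm read; normalized to DMSO and 10 uM DA3003; Hill fit.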

Glutathione peroxidase 1 (Homo sapiens), sequence (P07203 whole entry, looked up): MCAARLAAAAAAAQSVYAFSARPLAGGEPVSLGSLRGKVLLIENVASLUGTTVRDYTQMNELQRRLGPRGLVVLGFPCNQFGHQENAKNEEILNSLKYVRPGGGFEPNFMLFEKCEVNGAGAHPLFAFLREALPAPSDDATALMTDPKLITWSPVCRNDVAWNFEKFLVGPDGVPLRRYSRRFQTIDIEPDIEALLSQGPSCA
Phospholipid hydroperoxide glutathione peroxidase GPX4 (Homo sapiens), sequence (P36969 whole entry, looked up): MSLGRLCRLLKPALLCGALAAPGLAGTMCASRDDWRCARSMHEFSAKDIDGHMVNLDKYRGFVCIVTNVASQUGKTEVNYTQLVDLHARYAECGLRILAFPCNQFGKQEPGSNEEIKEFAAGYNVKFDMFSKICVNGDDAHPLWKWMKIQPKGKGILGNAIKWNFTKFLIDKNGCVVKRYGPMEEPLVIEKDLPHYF

C=CC(C)(C)c1[nH]c2cccc3c2c1C[C@@H]1[C@@H]3[C@@H](OC(C)=O)[C@H](C)CN1C
inactive: Potency [1] | Potency [2] | Potency [3] | Potency [4] | outcome [5] | outcome [6]

CCCCCCn1c(=O)c(C(=O)Nc2ccc(C(=O)OCCC)cc2)c(O)c2ccccc21
inactive: outcome [1] inactive [at 9.52 µM] | activity change, negative = inhibition [2] 18.5% [at 9.73 µM] | activity change, negative = inhibition [3] 0.207% [at 11.6 µM] | activity change, negative = thiol reactive [4] -6.91% [at 11.5 µM] | activity, negative = inhibition [5] 1.06% [at 11.6 µM] | redox activity (% of DA3003) [6] -1.37% [at 11.5 µM]

C=C1[C@@H]2CC[C@@]3(C)[C@H](c4ccoc4)OC(=O)C[C@]13O[C@H]1CC(=O)C(C)(C)[C@H](C(OC(C)=O)C(=O)OC)[C@]12C (some centres undefined)
inactive: Potency [1] | Potency [2] | Potency [3] | Potency [4] | outcome [5] | outcome [6]

CCC1(C)CC(=O)NC(=O)C1
inactive: Potency [1] | Potency [2]

OCCCCC#Cc1cncc(OC[C@@H]2CCN2)c1
inactive: Potency [1] | Potency [2] | Potency [3] | Potency [4] | outcome [5] | outcome [6]

CCc1c(C(=O)C(N)=O)c2c(OCC(=O)OC)cccc2n1Cc1ccccc1
inactive: Potency [1] | Potency [2] | Potency [3] | Potency [4] | outcome [5] | outcome [6]

CC[C@H]1CN2CC[C@H]1C[C@H]2[C@H](O)c1ccnc2ccc(OC)cc12
inactive: Potency [1] | Potency [2] | Potency [3] | Potency [4] | outcome [5] | outcome [6]

CC[C@H]1CN2CC[C@H]1C[C@@H]2[C@@H](O)c1ccnc2ccc(OC)cc12
inactive: Potency [1] | Potency [2] | Potency [3] | Potency [4] | outcome [5] | outcome [6]

C/C=C(\C)C(=O)OC1CC2C(C)(C)OC(=O)CC(OC(C)=O)C2(C)C2CC(OC(=O)C(C)C)C3(C)C(c4ccoc4)CC4OC43C12C (centres undefined)
inactive: Potency [1] | Potency [2] | Potency [3] | Potency [4] | outcome [5] | outcome [6]

COC(=O)C1(C)CCC(=O)C2(C)c3c(O)cc(C(C)C)cc3C(O)C(OC(C)=O)C12 (centres undefined)
inactive: Potency [1] | Potency [2] | Potency [3] | Potency [4] | outcome [5] | outcome [6]

CC(N)Cc1c[nH]c2ccccc12 (centres undefined)
inactive: Potency [1] | Potency [2] | Potency [3] | Potency [4] | outcome [5] | outcome [6]

COC1=CC(=O)O[C@@H](CCc2ccccc2)C1
inactive: Potency [1] | Potency [2] | Potency [3] | Potency [4] | outcome [5] | outcome [6]

C/C=C(\C)C(=O)OC1CC2C(CC=C3CC(OC4CC(OC)C(OC5CC(OC)C(OC6OC(C)C(OC7OC(CO)C(O)C(O)C7O)C(OC)C6O)C(C)O5)C(C)O4)CCC32C)C2(O)CCC(C(C)=O)C12C (centres undefined)
inactive: Potency [1] | Potency [2] | outcome [3] inactive [at 11.6 µM] | activity change, negative = thiol reactive [4] 19.1% [at 11.5 µM] | activity, negative = inhibition [5] 4.82% [at 11.6 µM] | redox activity (% of DA3003) [6] 4.57% [at 11.5 µM]

C[C@]12CC[C@H]3[C@@H]([C@H](O)CC4=CC(=O)CC[C@@]43C)[C@@H]1CC[C@@H]2O
inactive: Potency [1] | Potency [2] | Potency [3] | Potency [4] | outcome [5] | outcome [6]

O=C1C[C@@H]2OCC=C3CN4CC[C@]56c7ccccc7N1[C@H]5[C@H]2[C@H]3C[C@H]46
inactive: Potency [1] | Potency [2] | Potency [3] | Potency [4] | outcome [5] | outcome [6]

COC(=O)C1(C)CCC(O)C2(C)c3c(O)cc(C(C)C)cc3C(O)C(OC(C)=O)C12 (centres undefined)
inactive: Potency [1] | Potency [2] | Potency [3] | Potency [4] | outcome [5] | outcome [6]

Cc1cc(C(=O)CN2CCCC2)c(C)n1-c1ccc(F)cc1
inactive: Potency [1] | Potency [2] | Potency [3] | Potency [4] | outcome [5] | outcome [6]

C1=C2CCCN[C@H]2[C@@H]2C[C@H]1[C@H]1CCCCN1C2
inactive: Potency [1] | Potency [2] | Potency [3] | Potency [4] | outcome [5] | outcome [6]

CN1CCCC1CCOC(c1cc2nccc(C(=O)O)c2[nH]1)c1ccccc1Cl (centres undefined)
inactive: Potency [1] | Potency [2] | Potency [3] | Potency [4] | outcome [5] | outcome [6]

COc1cc(CCNCc2ccccc2O)c(OC)cc1C#N
inactive: Potency [1] | Potency [2] | Potency [3] | Potency [4] | outcome [5] | outcome [6]

Clc1ccc(N2C[C@H]3CC[C@@H](C2)N3)nn1
inactive: Potency [1] | Potency [2] | Potency [3] | Potency [4] | outcome [5] | outcome [6]

Cn1ncnc1COc1nn2c(-c3c(F)cccc3F)nnc2cc1C1CCC1
inactive: Potency [1] | Potency [2] | Potency [3] | Potency [4] | outcome [5] | outcome [6]

CCC(C)(C#N)O[C@@H]1O[C@H](CO)[C@@H](O)[C@H](O)[C@H]1O (some centres undefined)
inactive: Potency [1] | Potency [2] | Potency [3] | Potency [4] | outcome [5] | outcome [6]
